Experimental data taken from PubChem BioAssay (NCI).
This is part of a sample that, as a whole, favours compounds with a hit. Of some 83,000 tested, about 20% had one in any assay.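 Note: values are percent growth. 100 is the growth of untreated cells, values between 100 and 0 indicate rising inhibition; between -100 and 0 indicates cell death.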 The source made the active and inactive calls. The calls were made as follows: active = growth percent below 10; inactive = the rest.

Tests used:
Experiment in all cases: NCI-60 one-dose screen, 48 h (100 = growth as untreated, 0 = no growth, -100 = all killed)
Settings in all cases: 10 µM
[1] = test system: NCI-H23 lung
[2] = test system: NCI-H226 lung
[3] = test system: HOP-62 NSCLC
[4] = test system: NCI-H460 lung
[5] = test system: HOP-92 NSCLC
[6] = test system: NCI-H522 lung
[7] = test system: A549/ATCC NSCLC
[8] = test system: 786-0 renal
[9] = test system: COLO 205 colon

Measured: growth

Cc1ccc(-c2cc(-c3cccc(Nc4ccnc5cc(Cl)ccc45)c3)nc3nc(N)[nH]c(=O)c23)cc1
inactive: [1] 100% | [2] 96.6% | [3] 113% | [4] 110% | [5] 14.6% | [6] 21% | [7] 102% | [8] 94.9% | [9] 125%

O=C(CCCC(=O)N/N=C/c1cc(Cl)ccc1O)N/N=C\c1cc(Cl)ccc1O
inactive: [1] 38.4% | [2] 40.7% | [3] 24.1% | [4] 10.2% | [5] 24.4% | [6] 18.3% | [7] 29.5% | [8] 24.8% | [9] 16.3%

CCC(OC(=O)CC(C)C)c1ccccc1 (stereo not drawn)
inactive: [1] 98.8% | [2] 89.4% | [3] 96.3% | [4] 105% | [5] 92.8% | [6] 71.8% | [7] 80.6% | [8] 95.2% | [9] 107%

COc1ccc(C2C=C(c3ccc(Cl)cc3)N=C3SC=CN32)c(Br)c1 (stereo not drawn)
inactive: [1] 71.6% | [2] 81.4% | [3] 87.3% | [4] 76.7% | [5] 76.2% | [6] 65.5% | [7] 56.8% | [8] 89.6% | [9] 70.4%

O=C/C=C/c1ccc([N+](=O)[O-])cc1Cl
inactive: [1] 94% | [2] 108% | [3] 99.9% | [5] 95.1% | [6] 89.5% | [7] 98.7% | [8] 105% | [9] 108%

COc1ccc(N2CCN(c3nc(-c4ccccc4)c(C#N)c(=O)[nH]3)CC2)cc1
inactive: [1] 98.7% | [2] 107% | [3] 91.8% | [4] 103% | [5] 92.4% | [6] 92.7% | [7] 104% | [8] 103% | [9] 102%

Cc1ccc(C2C=C(c3ccc(Cl)cc3)N=C3SC=CN32)c(Br)c1 (stereo not drawn)
inactive: [1] 85% | [2] 55.5% | [3] 96.5% | [4] 84.4% | [5] 80.6% | [6] 80.7% | [7] 86.3% | [8] 93.1% | [9] 91.1%

CC(C)c1[nH]nc2c(NCc3ccc(-c4ccccn4)cc3)nc(SCCN)nc12
active: [1] -34.8% | [2] -0.633% | [3] -15.3% | [4] 3.31% | [5] -11.1% | [6] -54.8% | [7] 6.81% | [8] 6.26% | [9] -48.2%

COc1cc(/C=C/C(=O)c2cc(-c3ccc(F)cc3)ccc2O)cc(OC)c1OC
inactive: [1] 56.3% | [2] 83.5% | [4] 80.6% | [5] 57.8% | [6] 58.7% | [7] 83.5% | [8] 94.1% | [9] 88.2%

CCOC(=O)c1c(O)c2cc(-c3ccccc3)nc(OCC)c2c(=O)n1C
inactive: [1] 85.8% | [2] 79% | [3] 93.2% | [4] 110% | [5] 51.7% | [6] 98.9% | [7] 99.4% | [8] 94% | [9] 117%

Cc1cc(/C=C2\SC(=Nc3ccccc3)N(C3CCCC3)C2=O)c(C)n1-c1ccc(Cl)cc1
active: [1] -19.8% | [2] -66.6% | [3] -69.6% | [4] -57.4% | [5] -74.2% | [6] -66.8% | [7] -27.5% | [8] -85.1% | [9] -94.5%

c1ccc(C2CCCCC2)c(OCCCCCN2CCNCC2)c1
active: [4] 4.61% | [9] -74.6%
inactive: [1] 71.2% | [2] 84.7% | [3] 78.9% | [5] 29.4% | [6] 60.8% | [7] 53% | [8] 60.1%

COC(=O)c1ccc(Cn2ccc(=O)[nH]c2=O)cc1
inactive: [1] 105% | [2] 103% | [3] 106% | [4] 114% | [5] 99.3% | [6] 93.2% | [7] 105% | [8] 80.5% | [9] 113%

COc1ccc(C(C)=O)cc1N1C(=O)C2C(C1=O)C1(c3ccccc3)C(=O)C2(c2ccccc2)C(c2ccc(C)cc2)=C1c1ccc(C)cc1 (stereo not drawn)
inactive: [1] 42.8% | [2] 32.9% | [3] 33.4% | [5] 49.6% | [6] 21.2% | [8] 22.1% | [9] 23.4%
active: [4] 4.54% | [7] 6.68%

S=C(Cc1ccc(-c2ccccc2)cc1)N1CCOCC1
inactive: [1] 104% | [2] 91.7% | [4] 103% | [5] 83.1% | [6] 89.8% | [7] 90.9% | [8] 93.6% | [9] 103%

COc1ccc(-c2nnc(COc3ccc(NC(=O)Nc4cccc(C(F)(F)F)c4)cc3F)o2)cc1
active: [6] -21.2%
inactive: [1] 56.6% | [2] 87.9% | [3] 67.4% | [4] 39.3% | [5] 25.5% | [7] 57.8% | [8] 78.9% | [9] 88.1%

COc1cc(C2C=C(c3ccc(Cl)c(Cl)c3)N=C3SC(C)=CN32)cc(OC)c1OC (stereo not drawn)
inactive: [1] 79.5% | [2] 50.5% | [3] 91.1% | [4] 77.5% | [5] 81.9% | [6] 57.2% | [7] 83.8% | [8] 85.6% | [9] 81.3%

C/C(=N\NC(=S)N1CCCC1)c1ccccn1
active: [2] -7.28% | [3] 10% | [6] 5.12% | [7] 0.905% | [9] 5.14%
inactive: [1] 17% | [5] 48.5% | [8] 20%
